Among all 48,000 compounds or so, about 13,000 (27%) showed an effect of 50% or more. Some of the results follow.
Tested on: Wolbachia pipientis
Experiment: Anti-Wolbachia Cell-Based Screen
Assay type: functional
Parameters: scale not given: in the data most compounds retested in dose-response had high values
Conditions: 5 µM

Row | SMILES | Percent Effect [%]
1 | Cc1ncsc1CN1CCOC(C)(C(=O)N(C)C)C1 (stereo not drawn) | 112.2
2 | Cn1ccnc1CN1CCCC(CCc2ccc(F)c(F)c2)C1 (stereo not drawn) | 5.156
3 | Cc1nn(C)c(Cl)c1C1CCCN1C(=O)c1ccnc(N(C)C)c1 (stereo not drawn) | 115.9
4 | Cc1ccc(C(=O)NCC(C)Cn2cccn2)c(=O)[nH]1 (stereo not drawn) | -11.2
5 | CN1CCN(C(=O)C2CC=CC2)c2ccccc21 | -33.89
6 | CNc1cncc(C2CCCN2C(=O)c2ccc3c(c2)OCCO3)n1 (stereo not drawn) | 121
7 | CCN(Cc1cc(Br)ccc1F)C(=O)C(C)NC(N)=O (stereo not drawn) | -3.713
8 | Cc1noc(C)c1-c1cc(CCC2CN(C(=O)C(C)C)CCO2)ncn1 (stereo not drawn) | 137.5
9 | Cc1ccc(CN2CCC3(CCC3NS(=O)(=O)c3ccccc3)CC2)o1.O=C(O)C(F)(F)F (stereo not drawn) | -9.512
10 | COCCn1cc2c(n1)C(CNS(C)(=O)=O)OCC2 (stereo not drawn) | 95.37
11 | Cc1cccc(S(=O)(=O)NCc2cccc(CS(C)(=O)=O)c2)c1 | -26.55
12 | O=C(COCC1CC1)Nc1ccn(Cc2cccc3cccnc23)n1 | -5.086
13 | CNC(=O)NC(=O)CN(CC(C)O)c1ccccc1 (stereo not drawn) | 1.255
14 | O=C(CN1CCS(=O)(=O)CC1)NCc1ccccc1F | -2.021
15 | CCCN(Cc1ccc(C(=O)NCC2COCCO2)c(=O)[nH]1)C1CC1 (stereo not drawn) | 2.285
16 | Cc1nc(C)c(C)c(NCc2cnn3cccnc23)n1 | -1.599
17 | O=C1Nc2ccccc2CC12CCCN2Cc1ccc(C(F)(F)F)cc1 (stereo not drawn) | 105.2
18 | CCCC(=O)N1CCc2nc3cc(OC)c(OC)cc3c(=O)n2CC1 | 121.4
19 | O=C(CCC1CCCCO1)NCc1cnn(-c2ccc(F)cc2F)c1 (stereo not drawn) | 2.583
20 | CC(c1cc(F)ccc1F)N(C)CCS(=O)(=O)CCC(N)=O (stereo not drawn) | -2.852
21 | O=C(Cc1cccc(F)c1F)N1CCOC(c2cccc(O)c2)C1 (stereo not drawn) | -10.07
22 | CCC(C#N)NC(=O)CCCOc1cccc(C(C)=O)c1 (stereo not drawn) | 2.653
23 | c1csc(CN2C[C@H]3CCC[C@@]3(COCC3CCOCC3)C2)n1 | 5.846
24 | CC(c1ccco1)N(C(=O)COc1ccc(C#N)cc1)C1CC1 (stereo not drawn) | 1.408
25 | COc1ccccc1C(=O)N1CCN(CCc2scnc2C)CC1 | -5.378
26 | Cc1nnc2n1CCN(CCS(=O)(=O)c1ccccc1)C2 | 0.264
27 | CCC1c2cccn2CCN1S(=O)(=O)N1CCOCC1 (stereo not drawn) | 79.2

Row | SMILES | Percent Effect [%]
28 | COCCN(CC(N)=O)CC1CCCN(C2Cc3ccccc3C2)C1 (stereo not drawn) | -0.9874
29 | O=C(c1cscn1)N1CCCC12CCCN(S(=O)(=O)c1ccccc1)C2 (stereo not drawn) | -2.919
30 | O=S1(=O)NC2(CCCN(CCc3ccccc3)C2)COc2ccccc21 (stereo not drawn) | 103.7
31 | O=C(O)C(F)(F)F.O=S(=O)(C1CC1)N1CC[C@H]2OCC[C@@]2(COc2ncccc2F)C1 | -5.546
32 | COCC1CC2(CCN(c3cccc(C)n3)CC2)CN1c1ncccn1.O=C(O)C(F)(F)F (stereo not drawn) | 95.56
33 | CSc1ncccc1C(=O)N(CCO)Cc1ccccc1 | 110.2
34 | CC(C)OCCCNC(=O)CS(=O)(=O)Cc1ccc(Cl)c(Cl)c1 | -2.776
35 | Cc1ccc2[nH]c(=O)c(CNCCCN3CCOCC3)cc2c1 | 96.42
36 | NC(=O)C(NCCc1ccc(Cl)s1)c1ccccc1 (stereo not drawn) | 0.1259
37 | O=C(O)c1ccnc(-c2ccnc(NCCc3nc4c(s3)CCC4)n2)c1 | -20.67
38 | CCOC(C)c1nc(Cn2cc(-n3cccc3)cn2)cs1 (stereo not drawn) | -7.68
39 | COCCc1nc(CSc2ccncc2)n(C)n1 | -10.21
40 | CCCOC1CCCN(C(=O)c2[nH]nc(C)c2Br)C1 (stereo not drawn) | -6.367
41 | CCOCC1CC2(CCN(C(=O)c3ccccc3F)CC2)CO1 (stereo not drawn) | -17.98
42 | O=C1CN(CC2CC2)Cc2nc(NCc3ccccc3)sc21 | 59.83
43 | Cc1nc2ccccc2nc1CN1CCCC1Cn1cccn1 (stereo not drawn) | 15.41
44 | CN(Cc1ccccc1-n1cccn1)C[C@@H]1CCCN2CCCC[C@H]12 | -7.431
45 | Cc1noc(C)c1CNCC1COCc2c(-c3ccsc3)nnn2C1.O=C(O)C(F)(F)F (stereo not drawn) | 0.4259
46 | CC(=O)Nc1ccc(CNC2CC(=O)N(Cc3cccc(F)c3)C2)cc1 (stereo not drawn) | -1.661
47 | COc1ccc(OCCC(=O)N2CCCC2Cn2cccn2)cc1 (stereo not drawn) | 116.7
48 | O=C(O)[C@]12CCCN(Cc3ccccn3)[C@@H]1CCN(c1cnccn1)C2 | -12.33
49 | CN1CCC(CNC(=O)c2cccc(C(F)(F)F)c2)c2ccccc21 (stereo not drawn) | -15.52
50 | Cc1ccc(OC2(C(=O)O)CCN(C(=O)c3cccc(F)c3)CC2)cn1 | 1.243
51 | CCOCCCNC(=O)NC(C)c1ccc(-n2cncn2)cc1 (stereo not drawn) | -14.96
52 | CN(C)c1ncccc1CNC(=O)NCc1ccco1 | -3.644
53 | Cc1nc(C2(O)CCCNCC2)sc1CCOc1ccc(Cl)cc1.Cl (stereo not drawn) | -4.713

From ChEMBL document CHEMBL3988442, “University of Dundee, Small-Polar-MMV Screening Library” (2021)
